From PubChem BioAssay (Tox21)
Inconclusive results are not listed. Calls of active or inactive are those of the source. Unless noted, the call rests on the fitted dose curve.

Key:
[1] = Nuclear factor erythroid 2-related factor 2/antioxidant responsive element (Nrf2/ARE) small molecule agonists: qHTS cell viability counter screen in human keratinocytes (AID 1919968; active means well fitted curve in the direction sought with a large enough effect in the repeat runs; an effect the other way counts as inactive or inconclusive; further: nearly all actives have a fitted effect of over 55% in size; further: potency means the concentration at half of the fitted maximal effect)
Method in brief: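 KeratinoSens cells (HaCaT keratinocytes stably carrying an ARE-luciferase reporter) were seeded at 1,500 cells/well and rested 5 h at 37 C/5% CO2. They were then exposed to compounds in DMSO for 23 h. Viability was read by CellTiter-Fluor fluorescence after 1 h.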

[2] = Nuclear factor erythroid 2-related factor 2/antioxidant responsive element (Nrf2/ARE) small molecule agonists: luciferase reporter gene qHTS assay in human keratinocytes (AID 1919969); further: nearly all actives have a fitted effect of over 35% in size; further: potency means the concentration at half of the fitted maximal effect
[3] = target: Gonadotropin-releasing hormone receptor (Homo sapiens) (UniProt P30968); experiment: Human gonadotropin-releasing hormone receptor (GnRHR) small molecule agonists, calcium flux assay in GnRHR-HEK293 cells (AID 1920063); further: nearly all actives have a fitted effect of over 35% in size; further: potency means the concentration at half of the fitted maximal effect
Gonadotropin-releasing hormone receptor (Homo sapiens), sequence (P30968 whole entry, looked up): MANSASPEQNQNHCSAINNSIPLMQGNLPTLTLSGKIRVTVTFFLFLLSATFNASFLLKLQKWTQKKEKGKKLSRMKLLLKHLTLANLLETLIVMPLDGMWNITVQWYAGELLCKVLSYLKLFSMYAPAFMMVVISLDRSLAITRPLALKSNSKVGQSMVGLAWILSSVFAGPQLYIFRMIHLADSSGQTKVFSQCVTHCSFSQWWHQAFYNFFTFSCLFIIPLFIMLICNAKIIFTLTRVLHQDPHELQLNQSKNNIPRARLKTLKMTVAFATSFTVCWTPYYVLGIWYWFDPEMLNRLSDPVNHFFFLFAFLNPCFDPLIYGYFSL
Method in brief: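 HEK293 cells stably expressing human GnRHR were plated 18 h at 37 °C, loaded with calcium dye 1 h at 37 °C, then given compound in agonist mode; fluorescence (Ex/Em 480/540) read kinetically for 3 min at 1 s intervals.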

[4] = target: KiSS-1 receptor (Homo sapiens) (UniProt Q969F8); experiment: Human kisspeptin (KISS1R) small molecule agonists, calcium flux assay in KISS1R-HEK293 cells (AID 1920064; active means well fitted curve in the direction sought with a large enough effect in the repeat runs; an effect the other way counts as inactive or inconclusive)
KiSS-1 receptor (Homo sapiens), sequence (Q969F8 whole entry, looked up): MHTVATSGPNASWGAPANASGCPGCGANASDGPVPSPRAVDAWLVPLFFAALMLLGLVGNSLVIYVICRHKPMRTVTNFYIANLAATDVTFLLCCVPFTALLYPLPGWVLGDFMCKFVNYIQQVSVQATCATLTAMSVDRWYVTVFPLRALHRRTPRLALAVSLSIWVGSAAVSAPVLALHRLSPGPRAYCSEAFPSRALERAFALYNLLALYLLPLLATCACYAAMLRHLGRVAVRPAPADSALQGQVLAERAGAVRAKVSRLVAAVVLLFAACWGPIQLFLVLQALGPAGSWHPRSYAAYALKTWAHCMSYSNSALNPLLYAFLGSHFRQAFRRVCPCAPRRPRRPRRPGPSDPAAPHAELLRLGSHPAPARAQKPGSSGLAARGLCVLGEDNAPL
Method in brief: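 HEK293 cells stably expressing human KISS1R were plated 18 h at 37 °C, loaded with calcium dye for 1 h at 37 °C, then given compound by pin tool. Fluorescence (Ex/Em 480/540) was read kinetically for 3 min.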

[5] = p53 small molecule agonists, cell-based qHTS assay with human liver microsomes: qHTS cell viability counter screen (AID 1963579); further: nearly all actives have a fitted effect of over 45% in size; further: potency means the concentration at half of the fitted maximal effect
Method in brief: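 In this multiplexed counter screen, the reporter plates were subsequently treated with CellTiter-Glo so that cell viability, reflected by luminescence, could be recorded for p53RE-bla cells dosed 16 h with compounds under microsomal activation (HLM and NADPH).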

[6] = p53 small molecule agonists, cell-based qHTS assay with rat liver microsomes: qHTS cell viability counter screen (AID 1963580); further: nearly all actives have a fitted effect of over 45% in size; further: potency means the concentration at half of the fitted maximal effect
Method in brief: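 p53RE-bla HCT-116 cells (4,000/well) rested 5 h at 37 C, then given Tox21 compounds in DMSO with rat liver microsomes (0.5 mg/mL final) plus NADPH (0.5 mg/mL final) for 16 h at 37 C. Viability read by CellTiter-Glo luminescence after 30 min at room temperature.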

[7] = p53 small molecule agonists, cell-based qHTS assay: qHTS cell viability counter screen (AID 1963581); further: nearly all actives have a fitted effect of over 45% in size; further: potency means the concentration at half of the fitted maximal effect
Method in brief: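 p53RE-bla HCT-116 cells were exposed to compounds for 16 h at 37 C; after the beta-lactamase FRET read in the same wells, CellTiter-Glo was added and luminescence (intracellular ATP) read after 30 min at room temperature.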

[8] = target: 5-hydroxytryptamine receptor 2A (Homo sapiens) (UniProt P28223); experiment: 5-hydroxytryptamine receptor 2A (HTR2A) small molecule antagonists, cell-based qHTS assay (AID 1963586); further: nearly all actives have a fitted effect of over 45% in size
5-hydroxytryptamine receptor 2A (Homo sapiens), sequence (P28223 whole entry, looked up): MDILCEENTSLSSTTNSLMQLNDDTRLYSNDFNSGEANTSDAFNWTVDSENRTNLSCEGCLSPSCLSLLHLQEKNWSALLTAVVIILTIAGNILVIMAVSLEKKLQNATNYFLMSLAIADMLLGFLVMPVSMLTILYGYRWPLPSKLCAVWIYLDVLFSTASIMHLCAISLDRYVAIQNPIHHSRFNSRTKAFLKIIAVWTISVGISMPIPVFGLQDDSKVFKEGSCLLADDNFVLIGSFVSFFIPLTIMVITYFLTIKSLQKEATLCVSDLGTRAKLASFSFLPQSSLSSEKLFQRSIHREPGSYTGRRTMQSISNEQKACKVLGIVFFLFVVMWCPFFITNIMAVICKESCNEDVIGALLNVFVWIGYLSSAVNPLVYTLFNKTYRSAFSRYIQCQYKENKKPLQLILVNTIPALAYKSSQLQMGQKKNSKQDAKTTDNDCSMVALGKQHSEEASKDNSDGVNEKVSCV
Method in brief: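 Antagonist-mode intracellular calcium assay: DOI (4 nM) added after 5 min compound pre-incubation at room temperature to dye-loaded HTR2A-CHO cells. Fluorescence followed for 3 min, sampled every second.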

[9] = target: 5-hydroxytryptamine receptor 2A (Homo sapiens) (UniProt P28223); experiment: 5-hydroxytryptamine receptor 2A (HTR2A) small molecule agonists, cell-based qHTS assay (AID 1963587); further: nearly all actives have a fitted effect of over 30% in size; further: potency means the concentration at half of the fitted maximal effect
Method in brief: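 HTR2A-CHO cells, plated 18 h at 37 C/5% CO2, dye-loaded 1 h at 37 C; compounds in DMSO added by pin tool (agonist mode). Intracellular calcium flux read as kinetic fluorescence on FDSS over 2 min at 1 s intervals.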

[10] = target: Muscarinic acetylcholine receptor M1 (Homo sapiens) (UniProt P11229); experiment: Cholinergic receptor muscarinic 1 (CHRM1) small molecule antagonists, cell-based qHTS assay (AID 1963588); further: nearly all actives have a fitted effect of over 40% in size
Muscarinic acetylcholine receptor M1 (Homo sapiens), sequence (P11229 whole entry, looked up): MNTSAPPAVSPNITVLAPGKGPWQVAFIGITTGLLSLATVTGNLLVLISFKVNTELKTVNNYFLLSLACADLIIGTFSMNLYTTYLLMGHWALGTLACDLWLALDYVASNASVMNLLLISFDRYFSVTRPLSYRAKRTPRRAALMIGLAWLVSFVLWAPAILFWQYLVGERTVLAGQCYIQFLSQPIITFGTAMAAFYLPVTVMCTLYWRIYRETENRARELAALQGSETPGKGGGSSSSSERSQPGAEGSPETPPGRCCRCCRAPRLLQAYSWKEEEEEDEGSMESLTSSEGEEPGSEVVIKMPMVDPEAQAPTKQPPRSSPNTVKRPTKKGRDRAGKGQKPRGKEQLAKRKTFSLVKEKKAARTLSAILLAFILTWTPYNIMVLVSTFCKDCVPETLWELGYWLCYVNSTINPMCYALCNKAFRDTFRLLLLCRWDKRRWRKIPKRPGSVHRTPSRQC
Method in brief: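 CHRM1-CHO calcium-flux assay, antagonist mode. Cells were seeded 18 h, dye-loaded 1 h at 37 C and given compound for 5 min at RT, then acetylcholine was added at 50nM. FDSS fluorescence was read 3 min; 15 concentrations, three runs.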

[11] = target: Muscarinic acetylcholine receptor M1 (Homo sapiens) (UniProt P11229); experiment: Cholinergic receptor muscarinic 1 (CHRM1) small molecule agonists, cell-based qHTS assay (AID 1963589); further: nearly all actives have a fitted effect of over 35% in size
Method in brief: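 CHO cells stably expressing human CHRM1, seeded 18 h at 37 C/5% CO2, dye-loaded 1 h at 37 C, then given compound in agonist mode; intracellular calcium fluorescence read kinetically at 1 s intervals. Fifteen concentrations, three independent runs.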

[12] = cAMP Responsive Elements (CRE) small molecule agonists, cell-based qHTS assay (AID 1963590)
Method in brief: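 CRE-bla HEK 293T cells in DMEM with 10% dialyzed FBS, NEAA, pyruvate and 25 mM HEPES were plated 18 h at 37 C/5% CO2, then exposed to compounds in DMSO for 3 h before LiveBLAzer B/G FRET substrate addition.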

[13] = target: Beta-2 adrenergic receptor (Homo sapiens) (UniProt P07550); experiment: Adrenergic beta2 receptor (ADRB2) small molecule antagonists, cell-based qHTS assay (AID 1963592); further: nearly all actives have a fitted effect of over 50% in size; further: potency means the concentration at half of the fitted maximal effect
Beta-2 adrenergic receptor (Homo sapiens), sequence (P07550 whole entry, looked up): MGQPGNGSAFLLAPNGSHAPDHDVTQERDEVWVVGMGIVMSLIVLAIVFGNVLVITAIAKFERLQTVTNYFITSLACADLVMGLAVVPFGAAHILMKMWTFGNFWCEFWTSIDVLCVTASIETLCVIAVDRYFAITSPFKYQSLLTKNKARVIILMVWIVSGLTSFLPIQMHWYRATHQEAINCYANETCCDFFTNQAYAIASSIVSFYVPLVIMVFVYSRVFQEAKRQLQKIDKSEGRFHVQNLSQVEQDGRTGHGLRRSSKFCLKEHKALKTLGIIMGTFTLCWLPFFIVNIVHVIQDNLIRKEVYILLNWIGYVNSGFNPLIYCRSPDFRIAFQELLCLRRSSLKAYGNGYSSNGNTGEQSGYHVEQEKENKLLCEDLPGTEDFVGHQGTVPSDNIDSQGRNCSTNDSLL
Method in brief: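 Cells (CHO, stable ADRB2 overexpression) incubated 18-20hr at 37C; compounds added from DMSO; agonist mix (1nM isoproterenol, 100uM IBMX, 25uM Ro-20-1724) added; 0.5hr RT; d2-cAMP and anti-cAMP-cryptate added; 1hr RT; 665/615 nm read.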

[14] = p53 small molecule agonists, cell-based qHTS assay with human liver microsomes (AID 1963577); further: potency means the concentration at half of the fitted maximal effect;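 on activation: p53 response element beta-lactamase reporter cells with liver microsomes plus NADPH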
Method in brief: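 16 h, 37 C exposure of p53RE-bla cells to compounds with human liver microsomes and NADPH (0.5 mg/mL final each); detection via LiveBLAzer mixture, 2 h dark at room temperature.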

[15] = p53 small molecule agonists, cell-based qHTS assay with rat liver microsomes (AID 1963578)
Method in brief: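 With rat liver microsomes and NADPH present (0.5 mg/mL final each), p53RE-bla cells are treated with compound for 16 h at 37 C. LiveBLAzer detection mixture is then applied for 2 h at room temperature in the dark.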

[16] = target: D(2) dopamine receptor (Homo sapiens) (UniProt P14416); experiment: Dopamine D2 receptor (DRD2) small molecule antagonists, cell-based qHTS assay (AID 1963595; active means well fitted inhibition curve with a large enough effect in the signal ratio in the repeat runs, with a control signal flat; the % refers to the signal ratio; further: potency means the concentration at half of the fitted maximal effect)
D(2) dopamine receptor (Homo sapiens), sequence (P14416 whole entry, looked up): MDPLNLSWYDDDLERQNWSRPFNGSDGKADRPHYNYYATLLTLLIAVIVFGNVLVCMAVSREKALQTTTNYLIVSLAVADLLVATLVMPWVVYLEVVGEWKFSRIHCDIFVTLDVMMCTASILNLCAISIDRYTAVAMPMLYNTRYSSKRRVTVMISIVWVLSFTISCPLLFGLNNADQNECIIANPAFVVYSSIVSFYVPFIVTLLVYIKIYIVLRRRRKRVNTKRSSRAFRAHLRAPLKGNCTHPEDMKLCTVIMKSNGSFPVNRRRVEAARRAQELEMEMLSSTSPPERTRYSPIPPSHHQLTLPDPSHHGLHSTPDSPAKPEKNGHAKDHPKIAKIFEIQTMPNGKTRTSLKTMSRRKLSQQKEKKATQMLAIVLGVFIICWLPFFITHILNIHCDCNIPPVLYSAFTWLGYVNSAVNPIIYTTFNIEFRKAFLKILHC
Method in brief: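 Antagonist mode in DRD2-HEK293 cells: after compound addition with 0.1 mM Ro20-1724, cells received quinpirole (12 nM) and NKH477 (200 nM) for 30 min at room temperature; HTRF cAMP read after 1 h detection.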

[17] = p53 small molecule agonists, cell-based qHTS assay (AID 1963582; active means well fitted activation curve with a large enough effect in the signal ratio in the repeat runs, not every such curve was filed as active; the % refers to the signal ratio)
Method in brief: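 p53RE-bla beta-lactamase reporter cells rested 5 h at 37 C/5% CO2, then received compounds in DMSO by pin transfer and were incubated 16 h at 37 C. LiveBLAzer B/G FRET substrate was loaded for 2 h at room temperature before fluorescence reading.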

[18] = cAMP Responsive Elements (CRE) small molecule antagonists, cell-based qHTS assay (AID 1963591; active means well fitted inhibition curve with a large enough effect in the signal ratio in the repeat runs, not every such curve was filed as active; the % refers to the signal ratio)
Method in brief: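 CRE-bla HEK293T cells were plated 18 h at 37 °C/5% CO2, pinned with compound in DMSO, then stimulated with NKH477 at 0.25 uM final for 3 h. LiveBLAzer B/G FRET substrate was added and plates incubated 2 h at room temperature.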

[19] = target: D(2) dopamine receptor (Homo sapiens) (UniProt P14416); experiment: Dopamine D2 receptor (DRD2) small molecule agonists, cell-based qHTS assay (AID 1963594); further: nearly all actives have a fitted effect of over 35% in size
Method in brief: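 HEK293 cells stably expressing DRD2 were cultured 24 h at 37 C, then given Ro20-1724 (0.1 mM final) and compounds for 10 min at room temperature. NKH477 (200nM) was then added for 30 min. cAMP was read by HTRF.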

[20] = G protein-coupled receptor (GPCR) small molecule agonists, calcium flux assay: HEK293 wild type cell line counter screen (AID 1920065)
Method in brief: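 Cells were plated and cultured 18 h at 37 C/5% CO2, then loaded with calcium dye for 1 h at 37 C. Compounds in DMSO were pin-transferred in agonist mode, and fluorescence (Ex/Em 480/540) was read kinetically for 3 min at 1 s intervals.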

Measured: Potency

CSC(C)(C)/C=N/O
inactive: [1] | [2] | [3] | [4] | [5] | [6] | [7] | [8] | [9] | [10] | [11] | [12] | [13]

CC(=O)[O][Pb]([c]1ccccc1)([c]1ccccc1)[c]1ccccc1
active: [1] 3.86 µM | [2] 0.864 µM | [3] 30.9 µM | [5] 4.08 µM | [6] 8.14 µM | [7] 16.2 µM | [9] 49 µM | [16] 4.33 µM
inactive: [4] | [14] | [15] | [8]

CC(C)(C)C(=O)C(Oc1ccc(Cl)cc1)n1cncn1 (stereo unspecified)
inactive: [1] | [2] | [3] | [4] | [15] | [5] | [6] | [7] | [17] | [8] | [9] | [18] | [13] | [16]

CN1CCN(C(=O)O[C@H]2c3nccnc3C(=O)N2c2ccc(Cl)cn2)CC1
inactive: [1] | [2] | [3] | [4] | [14] | [15] | [6] | [7] | [17] | [8] | [9] | [10] | [11] | [18] | [13] | [19] | [16]

COc1ccc2c(C(=O)c3ccc(Cl)cc3)c(C)n(CC(=O)O)c2c1
inactive: [1] | [2] | [3] | [20] | [14] | [15] | [5] | [6] | [7] | [17] | [9] | [10] | [11] | [12] | [13] | [16]

CC(C)NCC(O)c1ccc([N+](=O)[O-])cc1 (stereo unspecified)
inactive: [1] | [2] | [3] | [4] | [14] | [15] | [5] | [7] | [17] | [8] | [10] | [11] | [12] | [18] | [16]
active: [13] 5.96 µM

ClSC(Cl)(Cl)Cl
inactive: [1] | [2] | [3] | [4] | [5] | [6] | [7] | [8] | [9] | [10] | [11] | [12] | [18] | [13] | [19]

CCOc1cc(OP(=S)(OC)OC)nc(CC)n1
inactive: [1] | [2] | [3] | [4] | [5] | [7] | [17] | [8] | [9] | [11] | [12] | [18] | [13] | [19] | [16]

COc1ccc(C(=O)c2c(C)n(CCN3CCOCC3)c3ccccc23)cc1
inactive: [1] | [2] | [3] | [4] | [14] | [15] | [7] | [8] | [9] | [10] | [11] | [16]

[Cl][Sn]([Cl])([Cl])[Cl]
inactive: [1] | [2] | [3] | [4] | [14] | [15] | [7] | [8] | [9] | [10] | [11] | [12] | [18] | [19] | [16]

Oc1ccc(C2(c3ccc(O)cc3)c3ccccc3-c3ccccc32)cc1
active: [1] 30.6 µM | [2] 0.969 µM | [5] 32.4 µM
inactive: [3] | [4] | [14] | [8] | [10] | [13] | [19]

COP(=O)(OC)Oc1ccc([N+](=O)[O-])cc1
inactive: [1] | [2] | [3] | [4] | [5] | [6] | [7] | [17] | [8] | [9] | [10] | [11] | [12] | [18] | [19] | [16]
active: [14] 3.24 µM

ClC(Cl)C(Cl)(Cl)Cl
inactive: [1] | [2] | [3] | [4] | [7] | [8] | [9] | [10] | [11] | [12] | [18] | [13] | [19] | [16]

CCSC(=O)N(CC)C1CCCCC1
inactive: [1] | [2] | [3] | [4] | [5] | [7] | [8] | [9] | [10] | [11] | [12] | [18] | [13] | [19] | [16]

CCN(CC)C(C)C(=O)c1ccccc1 (stereo unspecified)
inactive: [1] | [2] | [3] | [4] | [6] | [7] | [9] | [10] | [11] | [18] | [13] | [19] | [16]

C[C@]12CC[C@H]3[C@@H](CCC4=CC(=O)CC[C@@]43C)[C@@H]1CC[C@@H]2O
inactive: [1] | [2] | [3] | [4] | [5] | [6] | [7] | [13] | [19] | [16]

C1CCNCC1
inactive: [1] | [2] | [3] | [4] | [14] | [15] | [5] | [6] | [17] | [9] | [10] | [11] | [12] | [18] | [13] | [16]

Cc1ccc(-c2c(Cl)nc(C#N)n2S(=O)(=O)N(C)C)cc1
active: [1] 15.3 µM | [2] 9.68 µM
inactive: [3] | [4] | [14] | [15] | [5] | [6] | [7] | [8] | [9] | [10] | [11] | [13] | [19] | [16]
